PubChem BioAssay
Records with an inconclusive call do not appear. For part of these data: Entries with a potency or affinity are not part of this list. Active and inactive are the calls of the source.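 How the source made its calls, unless noted: active means compound that reduces growth-factor-driven endothelial tube area in a mixed cell culture, no cutoff stated; inactive means the rest.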

Legend:
[1] = stimulators of insulin release from INS-1E, primary screen, cell-based, 5 mM glucose, NPC library (AID 1117329;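 active means compound raises insulin release from rat beta cells at 5 mM glucose, no numeric limit stated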); settings: rat INS-1E insulin secretion, at 10 µM, stronger effect = higher value
[2] = growth inhibition of GSK3B-pretreated HCT116 cells – cell-based, CellTiter-Glo, 0.2 to 20 µM (AID 1117336;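 active means compounds lowering colon cancer cell viability after pretreatment blocking the GSK3B kinase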); settings: HCT116 viability after GSK3B inhibitor, at 20 µM, stronger effect = higher value
[3] = inhibition of endothelial tube formation, primary screen, imaging, VEGF stimulated, CD31 staining, tube area, NPC library (AID 1117340); settings: VEGF-stimulated ADSC/ECFC co-culture, at 10 µM, stronger effect = higher value
[4] = GLP1 release stimulators, primary, NCI-H716, NPC library (AID 1117341;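 active means compound raises GLP1 secretion from the human gut endocrine cells, with no numeric limit stated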); settings: NCI-H716 cells, at 10 µM, stronger effect = higher value
[5] = HCT116 colon cancer cell growth inhibition, primary screen, CellTiter-Glo luminescence, NPC library (AID 1117342;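 active means compounds that lower survival of HCT116 colon cancer cells in the luminescence readout, no numeric limit stated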); settings: at 20 µM (top of the series)
[6] = reduced SW480 viability measured with CellTiter-Glo, NPC library, primary (AID 1117343;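 active means compounds that lower viability of the colon cancer cells in the luminescence readout, with no numeric limit stated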); settings: CellTiter-Glo luminescence; at 20 µM (top of the series)
[7] = NPC library primary testing for decreased DLD-1 cell viability via CellTiter-Glo (AID 1117346;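 active means compounds that lower survival of DLD-1 colon cancer cells in the luminescence readout, no cutoff given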); settings: DLD-1 viability, CellTiter-Glo luminescence; at 20 µM (top of the series)
[8] = target: 6-phosphogluconate dehydrogenase, decarboxylating (Homo sapiens) (UniProt P52209); test: inhibition of human phosphogluconate dehydrogenase – biochemical, recombinant enzyme, NADPH absorbance, primary screen (AID 1159550;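 active means at least 20% inhibition of 6-phosphogluconate dehydrogenase activity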); settings: recombinant 6PGD, NADPH absorbance 341 nm; at 10 µM; stronger effect = higher value
Chain of 6-phosphogluconate dehydrogenase, decarboxylating (Homo sapiens) (P52209 whole entry, looked up): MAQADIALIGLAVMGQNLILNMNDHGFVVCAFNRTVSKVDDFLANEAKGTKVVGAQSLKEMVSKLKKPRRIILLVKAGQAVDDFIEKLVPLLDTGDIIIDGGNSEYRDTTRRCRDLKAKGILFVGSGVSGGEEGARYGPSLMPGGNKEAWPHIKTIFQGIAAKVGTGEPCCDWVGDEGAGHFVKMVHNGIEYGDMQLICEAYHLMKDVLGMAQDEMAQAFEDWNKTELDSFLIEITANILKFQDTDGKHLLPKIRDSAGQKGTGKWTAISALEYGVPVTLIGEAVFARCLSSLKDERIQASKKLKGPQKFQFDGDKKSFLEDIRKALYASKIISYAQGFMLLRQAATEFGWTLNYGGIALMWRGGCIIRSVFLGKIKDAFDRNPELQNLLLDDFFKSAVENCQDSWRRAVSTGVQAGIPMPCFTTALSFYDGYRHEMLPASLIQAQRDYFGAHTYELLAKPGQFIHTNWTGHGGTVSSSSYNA

[9] = viability loss in pontine glioma line – cell-based, SU-DIPG-XVII, MIPE5.0, CellTiter-Glo, qHTS, dose response (AID 1347060; cut-off not given, nearly all actives have AC50 up to about 26 µM;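 on AC50: cells exposed to compound for 48 hours before viability readout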); settings: CellTiter-Glo ATP luminescence
[10] = viability loss in pontine glioma line – cell-based, JHH-DIPG-1, MIPE4.0, CellTiter-Glo, qHTS, dose response (AID 1347062; cut-off not given, nearly all actives have AC50 up to about 27 µM;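 on AC50: cells exposed to compound for two days before readout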); settings: JHH-DIPG-1 viability, CellTiter-Glo ATP luminescence
[11] = viability loss in pontine glioma line – cell-based, SU-DIPG-IV, MIPE4.0, CellTiter-Glo, qHTS, dose response (AID 1347063; cut-off not given, nearly all actives have AC50 up to about 30 µM;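 further: compound exposure lasted 48 hours before the viability readout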); settings: CellTiter-Glo ATP luminescence
[12] = modulation of C. elegans fzo-1 (AID 1259413; call rule not given here;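 further: fzo-1 mutant C. elegans worms in liquid wells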); settings: C. elegans fzo-1 modulator screen, mean read-out; stronger effect = higher value
[13] = viability loss in pontine glioma line – cell-based, SU-DIPG-XIII, MIPE5.0, CellTiter-Glo, qHTS, dose response (AID 1347064; cut-off not given, nearly all actives have AC50 up to about 23 µM;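 on AC50: cells exposed to compound for 48 hours before the viability read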); settings: CellTiter-Glo ATP luminescence
[14] = tested on: Aerobactin synthetase IucA (Klebsiella pneumoniae); test: inhibition of K. pneumoniae IucA enzyme – biochemical, Tocris library, absorbance (AID 1345561; call rule not given here;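 further: 100% = enzyme without compound and 0% = no enzyme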); settings: purified IucA enzyme assay, absorbance (OD) read-out; stronger effect = lower value;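 tested at 8 µM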
[15] = target: Calcium-dependent protein kinase 1 (Plasmodium falciparum (isolate 3D7)) (UniProt P62344); test: PfCDPK1 kinase inhibitors, biochemical, TCAMS library (AID 1159585; cut-off not given, nearly all actives have IC50 up to about 0.98 µM;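 further: inhibitors leave more ATP so luminescence rises with inhibition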); settings: recombinant PfCDPK1, Kinase-Glo ATP depletion luminescence
Chain of Calcium-dependent protein kinase 1 (Plasmodium falciparum (isolate 3D7)) (P62344 whole entry, looked up): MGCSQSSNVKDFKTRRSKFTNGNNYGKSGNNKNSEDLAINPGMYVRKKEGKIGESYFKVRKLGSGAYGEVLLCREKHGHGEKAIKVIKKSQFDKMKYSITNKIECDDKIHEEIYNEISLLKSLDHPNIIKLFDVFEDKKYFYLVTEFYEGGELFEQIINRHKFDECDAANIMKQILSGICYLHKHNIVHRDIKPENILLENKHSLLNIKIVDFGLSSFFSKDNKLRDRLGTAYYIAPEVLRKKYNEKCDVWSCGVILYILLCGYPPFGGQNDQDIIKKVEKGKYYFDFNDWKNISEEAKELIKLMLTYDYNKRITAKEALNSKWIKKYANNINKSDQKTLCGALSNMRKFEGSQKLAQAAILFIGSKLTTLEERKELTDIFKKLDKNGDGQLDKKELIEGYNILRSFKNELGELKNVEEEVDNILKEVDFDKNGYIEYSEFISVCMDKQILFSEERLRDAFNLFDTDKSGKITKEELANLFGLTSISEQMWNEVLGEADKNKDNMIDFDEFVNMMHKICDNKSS

[16] = target: Plasmodium falciparum protein kinase 6 (PK6, PF3D7_1337100) (UniProt Q8IDW1); test: PfPK6 kinase inhibitors, biochemical, TCAMS library (AID 1159586; call rule not given here); settings: recombinant PfPK6, Kinase-Glo ATP depletion luminescence
Chain of Plasmodium falciparum protein kinase 6 (PK6, PF3D7_1337100) (Q8IDW1 1-305): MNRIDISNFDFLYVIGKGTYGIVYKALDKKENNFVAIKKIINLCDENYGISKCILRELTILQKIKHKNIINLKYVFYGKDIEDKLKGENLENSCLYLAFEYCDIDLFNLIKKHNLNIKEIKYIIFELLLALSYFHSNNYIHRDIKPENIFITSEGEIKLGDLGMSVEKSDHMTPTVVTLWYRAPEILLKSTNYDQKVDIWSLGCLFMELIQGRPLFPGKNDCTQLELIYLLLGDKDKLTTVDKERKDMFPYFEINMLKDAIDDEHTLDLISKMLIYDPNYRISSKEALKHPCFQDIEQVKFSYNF

[17] = target: Protein kinase 7 (PK7), Plasmodium falciparum 3D7 (PF3D7_0213400) (UniProt Q7YTF7); test: inhibition of Plasmodium PK7 catalytic activity – biochemical, TCAMS antimalarial set, Kinase-Glo luminescence (AID 1159587; call rule not given here); settings: recombinant PfPK7, Kinase-Glo ATP depletion luminescence
Chain of Protein kinase 7 (PK7), Plasmodium falciparum 3D7 (PF3D7_0213400) (Q7YTF7 1-343): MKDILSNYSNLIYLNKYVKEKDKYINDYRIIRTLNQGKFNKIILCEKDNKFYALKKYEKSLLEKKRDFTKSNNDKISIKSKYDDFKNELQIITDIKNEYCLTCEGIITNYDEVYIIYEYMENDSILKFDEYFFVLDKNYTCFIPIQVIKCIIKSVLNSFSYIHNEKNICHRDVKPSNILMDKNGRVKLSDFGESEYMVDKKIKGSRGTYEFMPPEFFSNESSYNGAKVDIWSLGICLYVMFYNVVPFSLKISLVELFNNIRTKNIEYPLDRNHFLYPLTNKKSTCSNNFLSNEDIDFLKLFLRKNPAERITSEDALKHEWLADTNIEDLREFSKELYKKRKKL

[18] = target: Calcium-dependent protein kinase 4 (Plasmodium falciparum (isolate 3D7)) (UniProt Q8IBS5); test: PfCDPK4 kinase inhibitors, biochemical, TCAMS library (AID 1159588; cut-off not given, nearly all actives have IC50 up to about 0.91 µM); settings: recombinant PfCDPK4, Kinase-Glo ATP depletion luminescence
Chain of Calcium-dependent protein kinase 4 (Plasmodium falciparum (isolate 3D7)) (Q8IBS5 whole entry, looked up): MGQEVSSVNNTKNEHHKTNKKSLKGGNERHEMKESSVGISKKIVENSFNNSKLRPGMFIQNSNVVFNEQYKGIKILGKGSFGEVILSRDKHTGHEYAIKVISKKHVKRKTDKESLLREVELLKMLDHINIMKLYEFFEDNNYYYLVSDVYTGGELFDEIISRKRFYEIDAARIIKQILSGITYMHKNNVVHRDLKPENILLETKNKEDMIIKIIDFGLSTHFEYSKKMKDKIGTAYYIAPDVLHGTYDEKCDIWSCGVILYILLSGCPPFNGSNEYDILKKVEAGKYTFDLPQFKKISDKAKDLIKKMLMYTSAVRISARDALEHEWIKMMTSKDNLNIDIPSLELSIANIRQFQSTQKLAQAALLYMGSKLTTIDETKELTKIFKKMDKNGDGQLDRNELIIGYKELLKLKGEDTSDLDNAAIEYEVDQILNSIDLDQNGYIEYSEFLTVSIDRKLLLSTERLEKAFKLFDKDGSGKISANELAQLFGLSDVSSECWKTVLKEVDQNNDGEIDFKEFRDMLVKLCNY

[19] = EMT-state selective cytotoxicity in co-culture – imaging, PC-3E GFP, TEM4-18 mCherry, primary screen (AID 1345086;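 active means compounds killing one labelled cell type while sparing the other, by normalised counts and ratio limits, not self-fluorescent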;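 further: cells exposed to compound for 72 h before imaging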;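 on red/green cell ratio (normalised): normalised mesenchymal count divided by normalised epithelial count so high means epithelial killing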); settings: PC-3E GFP / TEM4-18 mCherry co-culture, imaging cell counts, at 1 µM
[20] = viability loss in pontine glioma line – cell-based, SU-DIPG-XIII, MIPE4.0, CellTiter-Glo, qHTS, dose response (AID 1347061; cut-off not given, nearly all actives have AC50 up to about 37 µM;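 further: cells exposed to compound for 48 hours before readout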); settings: CellTiter-Glo ATP luminescence

## CC(=O)O[C@]1(C(C)=O)CC[C@H]2[C@@H]3C=C(Cl)C4=CC(=O)[C@@H]5C[C@@H]5[C@]4(C)[C@H]3CC[C@@]21C
[1]
  insulin secretion stimulation: -1.4% (inactive)
[2]
  viability decrease: 16% (inactive)
[3]
  tube area decrease: 10.1% (inactive)
[4]
  GLP1 secretion stimulation: 1.2% (inactive)
[5]
  inhibition of viability: 29.2% (inactive)
[6]
  viability decrease (inhibition): 48.9% (inactive)
[7]
  viability decrease (inhibition): -4.3% (inactive)
[8]
  inhibition: -7.53% (inactive)
[9]
  AC50: 23.5 µM (active)
[10]
  AC50: 23.5 µM (active)
[11]
  AC50: 9.35 µM (active)

## CCOC(=O)C1=C(C)NC(C)=C(C(=O)OCC)C1c1ccccc1/C=C/C(=O)OC(C)(C)C
[1]
  insulin secretion stimulation: 0.3% (inactive)
[2]
  viability decrease: 117% (active)
[3]
  tube area decrease: 101% (active)
[4]
  GLP1 secretion stimulation: -0.4% (inactive)
[5]
  inhibition of viability: 124% (active)
[6]
  viability decrease (inhibition): 158% (active)
[7]
  viability decrease (inhibition): 101% (active)
[12]
  mean signal: 249 (inactive)

## CO[C@@]12[C@H](COC(N)=O)C3=C(C(=O)C(C)=C(N)C3=O)N1C[C@@H]1N[C@@H]12
[1]
  insulin secretion stimulation: 0.2% (inactive)
[2]
  viability decrease: 106% (active)
[3]
  tube area decrease: 108% (active)
[4]
  GLP1 secretion stimulation: 1.2% (inactive)
[5]
  inhibition of viability: 105% (active)
[6]
  viability decrease (inhibition): 124% (active)
[7]
  viability decrease (inhibition): 95.8% (active)
[8]
  inhibition: -2.77% (inactive)
[9]
  AC50: 0.417 µM (active)
[10]
  AC50: 16.6 µM (active)
[11]
  AC50: 0.469 µM (active)
[13]
  AC50: 7.42 µM (active)

## NC(N)=N/N=C/c1c(Cl)cccc1Cl
[1]
  insulin secretion stimulation: -0.5% (inactive)
[2]
  viability decrease: 60% (active)
[3]
  tube area decrease: 18.2% (inactive)
[4]
  GLP1 secretion stimulation: 2.1% (inactive)
[5]
  inhibition of viability: 80.7% (active)
[6]
  viability decrease (inhibition): 99.6% (active)
[7]
  viability decrease (inhibition): 45.4% (inactive)
[8]
  inhibition: 14% (inactive)
[14]
  remaining activity: 99.1% (inactive)

## O=C(Nc1cccc(C2=NCCN2)c1)Nc1cccc(C2=NCCN2)c1
[1]
  insulin secretion stimulation: 0.05% (inactive)
[2]
  viability decrease: 72.2% (active)
[3]
  tube area decrease: -57.4% (inactive)
[4]
  GLP1 secretion stimulation: -1% (inactive)
[5]
  inhibition of viability: 70.7% (active)
[6]
  viability decrease (inhibition): 52.2% (active)
[7]
  viability decrease (inhibition): 60.8% (active)
[15]
  outcome: inactive
[16]
  outcome: inactive
[17]
  outcome: inactive
[18]
  outcome: inactive

## CNCC(O)c1ccc(O)c(O)c1 (stereo not given)
[1]
  insulin secretion stimulation: 5.7% (inactive)
[2]
  viability decrease: 58.5% (active)
[3]
  tube area decrease: -33.6% (inactive)
[4]
  GLP1 secretion stimulation: 2.7% (inactive)
[5]
  inhibition of viability: 29% (inactive)
[6]
  viability decrease (inhibition): 58.9% (active)
[7]
  viability decrease (inhibition): 17.7% (inactive)
[12]
  mean signal: 245 (inactive)

## CCCCc1ccc2nc(NC(=O)OC)[nH]c2c1
[1]
  insulin secretion stimulation: -1.7% (inactive)
[2]
  viability decrease: 91.7% (active)
[3]
  tube area decrease: 108% (active)
[4]
  GLP1 secretion stimulation: -5.4% (inactive)
[5]
  inhibition of viability: 67.5% (active)
[6]
  viability decrease (inhibition): 33.8% (inactive)
[7]
  viability decrease (inhibition): 50.6% (active)
[15]
  outcome: inactive
[16]
  outcome: inactive
[17]
  outcome: inactive
[18]
  outcome: inactive
[9]
  AC50: 0.186 µM (active)

## Cc1[nH]cnc1CN1CCc2c(c3ccccc3n2C)C1=O
[1]
  insulin secretion stimulation: 0.5% (inactive)
[2]
  viability decrease: 10.2% (inactive)
[3]
  tube area decrease: 19.5% (inactive)
[4]
  GLP1 secretion stimulation: 5.1% (inactive)
[5]
  inhibition of viability: -1.8% (inactive)
[6]
  viability decrease (inhibition): 42.2% (inactive)
[7]
  viability decrease (inhibition): 23.8% (inactive)
[12]
  mean signal: 241 (inactive)

## CC(=O)N(O)CCCCCNC(=O)CCC(=O)N(O)CCCCCNC(=O)CCC(=O)N(O)CCCCCN
[1]
  insulin secretion stimulation: 1.8% (inactive)
[2]
  viability decrease: 56.1% (active)
[3]
  tube area decrease: 83% (active)
[4]
  GLP1 secretion stimulation: -3.6% (inactive)
[5]
  inhibition of viability: 75.7% (active)
[6]
  viability decrease (inhibition): 21% (inactive)
[7]
  viability decrease (inhibition): 31.5% (inactive)
[8]
  inhibition: -4.7% (inactive)
[19]; actives lie on both sides, counts scaled to control wells, 1 = unselective
  red/green cell ratio (normalised): 1.51 (inactive)
[19]; measured here: epithelial PC-3E GFP cell survival
  normalised cell number: 1.1
[19]; measured here: mesenchymal TEM4-18 mCherry cell survival
  normalised cell number: 1.67
[13]
  AC50: 7.42 µM (active)

## COC(=O)[C@@H]1[C@H]2C[C@H]3c4[nH]c5ccccc5c4CCN3C[C@@H]2CC[C@@H]1O
[1]
  insulin secretion stimulation: 1.1% (inactive)
[2]
  viability decrease: -73.5% (inactive)
[3]
  tube area decrease: 10.7% (inactive)
[4]
  GLP1 secretion stimulation: -0.7% (inactive)
[5]
  inhibition of viability: 13.8% (inactive)
[6]
  viability decrease (inhibition): 18.3% (inactive)
[7]
  viability decrease (inhibition): -9.4% (inactive)
[8]
  inhibition: 2.13% (inactive)
[9]
  outcome: inactive
[20]
  outcome: inactive
[10]
  outcome: inactive
[13]
  outcome: inactive

## CC(C)(O)c1ccccc1CC[C@@H](SCC1(CC(=O)O)CC1)c1cccc(/C=C/c2ccc3ccc(Cl)cc3n2)c1
[1]
  insulin secretion stimulation: 1.4% (inactive)
[2]
  viability decrease: 111% (active)
[3]
  tube area decrease: -7.2% (inactive)
[4]
  GLP1 secretion stimulation: 80.8% (active)
[5]
  inhibition of viability: 114% (active)
[6]
  viability decrease (inhibition): 133% (active)
[7]
  viability decrease (inhibition): 102% (active)
[12]
  mean signal: 259 (inactive)

## CCN1CCN(C(=O)N[C@@H](C(=O)N[C@@H]2C(=O)N3C(C(=O)O)=C(CSc4nnnn4C)CS[C@H]23)c2ccc(O)cc2)C(=O)C1=O
[1]
  insulin secretion stimulation: 1.3% (inactive)
[2]
  viability decrease: 6.1% (inactive)
[3]
  tube area decrease: -32.8% (inactive)
[4]
  GLP1 secretion stimulation: 5.2% (inactive)
[5]
  inhibition of viability: -2.2% (inactive)
[6]
  viability decrease (inhibition): 8.6% (inactive)
[7]
  viability decrease (inhibition): 3.3% (inactive)
[8]
  inhibition: 16.7% (inactive)
[9]
  AC50: 26.3 µM (active)
[13]
  outcome: inactive

## CN(Cc1cnc2nc(N)nc(N)c2n1)c1ccc(C(=O)N[C@@H](CCC(=O)O)C(=O)O)cc1
[1]
  insulin secretion stimulation: -1.8% (inactive)
[2]
  viability decrease: 87.8% (active)
[3]
  tube area decrease: 57.2% (active)
[4]
  GLP1 secretion stimulation: 1.1% (inactive)
[5]
  inhibition of viability: 74.5% (active)
[6]
  viability decrease (inhibition): 78.8% (active)
[7]
  viability decrease (inhibition): 65.9% (active)
[15]
  outcome: inactive
[16]
  outcome: inactive
[17]
  outcome: inactive
[18]
  outcome: inactive
[12]
  mean signal: 204 (inactive)
[14]
  remaining activity: 114% (inactive)
[20]
  outcome: inactive
